In PubChem BioAssay:
Measured potencies and affinities stand elsewhere. The source made the active and inactive calls. Cut-off not given; nearly all actives show IC50 up to about 0.91 µM.

target: Calcium-dependent protein kinase 4 (Plasmodium falciparum (isolate 3D7)) (UniProt Q8IBS5); experiment: PfCDPK4 kinase inhibitors, biochemical, TCAMS library (AID 1159588); details: recombinant PfCDPK4, Kinase-Glo ATP depletion luminescence
Sequence (Q8IBS5 whole entry, looked up): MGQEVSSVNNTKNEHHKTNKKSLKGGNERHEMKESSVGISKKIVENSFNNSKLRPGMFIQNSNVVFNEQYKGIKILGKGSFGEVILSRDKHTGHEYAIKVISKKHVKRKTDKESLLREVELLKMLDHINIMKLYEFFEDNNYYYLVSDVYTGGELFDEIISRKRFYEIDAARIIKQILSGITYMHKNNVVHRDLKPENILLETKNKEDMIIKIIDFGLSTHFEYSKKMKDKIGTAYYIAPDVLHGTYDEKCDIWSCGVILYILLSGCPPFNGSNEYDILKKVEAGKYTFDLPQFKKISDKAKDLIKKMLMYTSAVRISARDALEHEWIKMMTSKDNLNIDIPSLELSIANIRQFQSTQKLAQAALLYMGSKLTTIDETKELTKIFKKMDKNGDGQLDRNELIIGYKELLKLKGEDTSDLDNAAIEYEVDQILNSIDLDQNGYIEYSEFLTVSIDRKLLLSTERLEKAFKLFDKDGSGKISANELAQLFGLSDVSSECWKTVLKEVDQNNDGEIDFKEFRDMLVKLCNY

Row | SMILES | outcome
1 | CC(=O)C=C1CC(=O)N(C[C@@H](O)[C@H]2O[C@@H]3OC(C)(C)O[C@@H]3[C@H]2O)c2ccccc2N1 | inactive
2 | O=C(Nc1cccc(-c2ccc(-c3nc4ccc(C(F)(F)F)cc4[nH]3)cc2)c1)c1ccoc1 | inactive
3 | Cc1cc(C2CCN(CCCCNC(=O)c3ccc(-c4ccc(C#N)cc4)cc3)CC2)c(C)cc1O | inactive
4 | CNC(=O)CSc1nnc(-c2ccc(C)cc2)c(-c2ccc(C)cc2)n1 | inactive
5 | CCN(CC)CCN(CCN(CC)CC)c1ccc(-c2nc3cc(Cl)c(Cl)cc3[nH]2)cc1 | inactive
6 | CN(C)CCOc1ccc(/C(=C(/CCCn2ccnc2)c2ccccc2)c2ccc(O)cc2)cc1 | inactive
7 | CC(C)c1ccc(Nc2nc(NCCc3cnc[nH]3)nc(NCc3ccccc3)n2)cc1 | inactive
8 | Cc1ccc(Oc2ccc(NC(=O)CNc3ccccc3N3CCCC3=O)cc2)cc1 | inactive
9 | CC1(C)N=C(N)N=C(N)N1OCCc1ccccc1 | inactive
10 | OC(COCc1ccc(-c2ccccc2)cc1)CN1CCCCC1 (stereo not given) | inactive
11 | COc1ccc(-c2csc(NC(=O)CCC(=O)O)n2)cc1OC | inactive
12 | CCCC(=O)Nc1ccc(OCCCN(Cc2ccccc2F)c2ccc(C#N)c(C(F)(F)F)c2)cc1 | inactive
13 | Cc1cccc2[nH]c(-c3ccc(-c4ccc(CNCc5ccc(CN)cc5)cc4)cc3)nc12 | inactive
14 | NC(N)=NC(=O)Nc1ccc(Cl)c(Cl)c1 | inactive
15 | COCCNCc1cccc(-c2ccccc2CN(C(=O)c2ccc3c(c2)OCO3)c2ccc(OC)cc2)c1 | inactive
16 | FC(F)(F)c1cccnc1N1CCC(Nc2nc3ccc(Cl)cc3[nH]2)CC1 | inactive
17 | c1ccc2c(Nc3ccc(Cc4ccc(Nc5c6ccccc6nc6ccccc56)cc4)cc3)c3ccccc3nc2c1 | inactive
18 | COc1cc(F)c2nccc([C@@H](O)CN3CC[C@H](NCc4ccc5c(n4)NC(=O)CS5)[C@H](F)C3)c2c1 | inactive
19 | COc1ccc(-c2nc(-c3ccc([N+](=O)[O-])cc3)no2)cc1OC | inactive
20 | N#Cc1ccc(-c2ccc(C(=O)NCCCCN3CCC(c4ccc5c(c4OCC(N)=O)CCCC5)CC3)cc2)cc1 | inactive

Row | SMILES | outcome
21 | CC1CN(CC(O)Cn2c3ccc(Br)cc3c3cc(Br)ccc32)CC(C)O1 (stereo not given) | inactive
22 | N#Cc1cccc(C(=O)Nc2cccc(-c3cccc(CN4CCNCC4)c3)c2)c1 | inactive
23 | COCCNCc1cccc(C#Cc2cc3ncnc(Nc4ccc(OCc5cccc(F)c5)c(Cl)c4)c3s2)n1 | inactive
24 | Cc1cccc(-c2ccc3c(c2)CC(NCc2cccc(-n4ccnc4)c2)C3)c1 (stereo not given) | inactive
25 | Nc1nc(N)c2c(ccc3c2ccn3Cc2ccccc2)n1 | inactive
26 | COc1ccc(-c2cccc(NC(=O)c3cccc(Cl)c3)c2)cc1CN1CCC(O)CC1 | inactive
27 | Cc1cccc2[nH]c(-c3ccc(-c4cccc(CNCc5ccccc5)c4)cc3)nc12 | inactive
28 | FC(F)(F)c1ccc2nc(-c3ccc(-c4cccc(CN5CCC(CCN6CCCCC6)CC5)c4)cc3)[nH]c2c1 | inactive
29 | CN1CCC(C(=O)Nc2ccc(-c3ccc(-c4nc5ccccc5[nH]4)s3)cc2)CC1 | inactive
30 | COc1ccc(Nc2nccc(NCC(O)c3ccc(C(F)(F)F)cc3)n2)cc1 (stereo not given) | inactive
31 | CC(C)Cc1cn(-c2nc(-c3nc4ccccc4[nH]3)cs2)c2ccncc12 | inactive
32 | CC1=C(C(=O)Nc2cc3cn[nH]c3cc2F)C(c2cccc(O)c2F)CC(=O)N1 (stereo not given) | inactive
33 | O=C(Nc1ccccc1)c1ccc(N2CCC(COc3cccc(C(F)(F)F)c3)CC2)nc1 | inactive
34 | CN(C)c1nc2cc(-n3cnc4cc(-c5ccc(Cl)cc5)sc4c3=O)ccc2n1CCCN1CCCC1 | inactive
35 | O=C(NCC1CCC(C(=O)O)CC1)c1ccc(/C=C/C(=O)N2CCc3ccccc3C2c2ccc3c(c2)OCO3)cc1 (stereo not given) | inactive
36 | COc1ccc(CN(C)CCCOc2ccc(NC(=O)C=Cc3ccc(C(C)(C)C)cc3)cc2)cc1OC | inactive
37 | CC(C)CCCC(C)NC[C@@H](O)[C@H](Cc1ccccc1)NC(=O)c1cc(N2CCCC2=O)cc(N(c2ccccc2)S(C)(=O)=O)c1 (stereo not given in full) | inactive
38 | CC(C)CCNC(=O)C1Cc2c([nH]c3ccc(Br)cc23)C2(CCN(Cc3ccccc3)CC2)N1 (stereo not given) | inactive
39 | CN1CCN(c2ccnc3cc4ccccc4cc23)CC1 | inactive
40 | Cc1noc(C)c1-c1cccc(CNCc2cccc(-c3ccc(-c4nc5ccccc5[nH]4)s3)c2)c1 | inactive
